The values that follow come from PubChem BioAssay (NCI).

About 83,000 compounds went through this panel and 20% of them were active in at least one assay; those are over-represented in the sample as a whole.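 A percent growth of 40 corresponds to 60% growth inhibition; 0 means no net growth; -100 means all cells died. Active threshold: below 10.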 A number with no mark means an inactive call. Activity calls are given as the source filed them.

This experiment concerns NCI-H226 lung. In words: NCI-60 one-dose screen, 48 h (100 = growth as untreated, 0 = no growth, -100 = all killed). As to conditions: 10 µM unless noted.
Consider `CCCSc1nc(Nc2ccc(S(N)(=O)=O)cc2)c(C#N)c(-c2ccc(Cl)cc2)n1`, for which the growth was -2.08% (active). The value for `CCCCSc1nc(Nc2ccc(S(N)(=O)=O)cc2)c(C#N)c(-c2ccc(Cl)cc2)n1` was 12.8%; that for `Cn1cc(-c2cc3nc(-c4cn(C)c5ncccc45)cc(N)n3n2)c2ccccc21` was -21.6% (active). The value for `Cc1ccc(C2=NN(c3nc(-c4cc5ccccc5oc4=O)cs3)C(c3ccc(C)cc3)C2)cc1` (configuration not stated) was 88.8%. The value for `Cc1ccc2c(c1)nc(-c1ccccc1)n2CC(=O)N=Nc1c(O)[nH]c2ccc(Br)cc12` was -72.4% (active); that for `O=C(Cn1nc(-c2ccccc2)ccc1=O)N/N=C/c1ccc(N2CCOCC2)cc1` was 89.7%. On to `O=C(NN1C(=O)/C(=C/C=C/c2ccc([N+](=O)[O-])o2)SC1=S)c1ccc(Cl)cc1`, for which the growth is -97.1% (active).

With `CCCCSc1nc(Nc2ccc(S(N)(=O)=O)cc2)c(C#N)c(-c2cc(OC)c(OC)c(OC)c2)n1`, the growth was 59.3%. The value for `COc1cc2c3c(n(CCCN4CCC[C@@H]4CO)c(=O)c2cc1OC)-c1cc2c(cc1C3=O)OCO2` was -66.5% (active); that for `Cn1cc(-c2cc(N)n3nc(-c4cn(C)c5ncc(Br)cc45)cc3n2)c2cc(Br)cnc21` was 78%. The value for `Cn1cc(-c2cc(N)n3nc(-c4c[nH]c5ccccc45)cc3n2)c2cccnc21` was 71.2%.

As for `CN(C)c1nc(NCCNS(=O)(=O)c2ccc(C3=Nc4c(N)nc(N)nc4NC(c4ccccc4)C3)cc2)nc(Nc2ccc(F)cc2)n1` (configuration not stated), the growth is 52.8%. With `COc1ccc(-c2ccc(SCC(=O)NCCc3ccc(S(N)(=O)=O)cc3)nn2)cc1`, the growth is 77%. The value for `O=C(CCN1C(=O)/C(=C/c2ccc(F)cc2)SC1=S)N1CCOCC1` was 74.2%; that for `Cc1cc2nc3c4ccccc4n(CC4=NCCN4)c3nc2cc1C` was 23.9%. The value for `Cc1ccc(C(=O)NN2C(=O)/C(=C/C=C/c3ccc([N+](=O)[O-])o3)SC2=S)cc1` was -95.6% (active). The result for `Cc1cc2nc3c([nH]c2cc1C)c1ccc(=O)cc1n3CCN(C)C` reads 59%; that for `N/C(=N\c1nc2ccccc2s1)NC(=O)Nc1c(Cl)cccc1Cl`, 67.2%; that for `Brc1ccc(-c2n(Cc3ccc4ccccc4c3)c(-c3ccccc3)c(-c3ccccc3)[n+]2Cc2ccc3ccccc3c2)cc1`, -51.6% (active). Take `C=C1CC[C@@H]2[C@]3(C)COC(c4cn[nH]c4-c4ccc(Br)cc4)O[C@@H]3CC[C@@]2(C)[C@@H]1C/C=C1/C(=O)OCC1O` (some centres not stated): the growth is -83.3% (active). The result for `COc1ccc(-c2nc3cc(C)ccc3n2CC(=O)N=Nc2c(O)[nH]c3ccc(Br)cc23)cc1` reads -13.4% (active); that for `CC12CC[C@@H]3[C@]4(C)COC(c5cn[nH]c5-c5cccc(Br)c5)O[C@@H]4CC[C@@]3(C)[C@@H]1CC(C1=CCOC1=O)O2` (some centres not stated), 37.8%.

Consider `COc1c(F)ccc(C(=O)Nc2ccc3nc(NC(=O)C4CCCN(S(=O)(=O)c5ccc(C#N)cc5)C4)sc3c2)c1F` (configuration not stated), for which the growth was 90.3%. The result for `COc1ccc2c(c1)c(-c1cc3nc(-c4cn(C)c5ncccc45)cc(N)n3n1)cn2C` reads -16.6% (active); that for `CC(=O)c1cc(C(=O)c2ccccc2)n2c1ccc1ccccc12`, 94%; that for `COc1ccc2[nH]c(=O)c(CSc3nccc(-c4ccc(OC)c(OC)c4)n3)cc2c1`, -13.2% (active).

Take `COc1ccc(NC(=O)Cn2c3c(sc2=O)[C@H]2[C@@H](O)[C@@H](O)[C@H](O)[C@@H]2CS3)cc1`: the growth was 96.3%. The value for `C=C1CCC2C3(C)COC(c4cccs4)OC3CCC2(C)C1CC(Sc1ccccc1)C1=CCOC1=O` (configuration not stated) was 87.7%; that for `CC1CN(c2oc(-c3ccc([N+](=O)[O-])cc3)nc2C#N)CC(C)O1` (configuration not stated) was 102%; that for `Cc1occc1C(=O)NN1C(=O)/C(=C/C=C/c2ccc([N+](=O)[O-])o2)SC1=S` was -18.3% (active). The result for `N=C1N=C(SCc2nc3ccccc3[nH]2)NC(=O)/C1=C/c1ccc(Cl)cc1` reads 95.1%. The result for `O=C(NN1C(=O)/C(=C/C=C/c2ccc([N+](=O)[O-])o2)SC1=S)c1ccccc1O` reads -71.2% (active); that for `COc1ccc(-c2nc3cc(C)ccc3n2CC(=O)N=Nc2c(O)[nH]c3ccc(Cl)cc23)cc1`, -34.1% (active). As for `COC1=C[C@]23CCC(=O)N2CCc2cc4c(cc2[C@@H]3[C@@H]1OC(=O)[C@H](C)O)OCO4`, the growth is 11%. The result for `Cc1sc2c(c1C)C(c1ccc(Cl)cc1)=N[C@@H](CC(=O)NCCCCCNC(=O)COc1ccc(C3CCC(=O)NC3=O)cc1)c1nnc(C)n1-2` (some centres not stated) reads 8.38% (active); that for `N/C(=N\c1nc2ccccc2s1)NC(=O)Nc1ccc(Cl)cc1Cl`, -40.2% (active); that for `CC1=C(C#N)C2=NNCC(c3ccccc3)=NN2C(c2ccccc2)=C1`, 111%.
